Lamin A splicing: qHTS Assay for Modulators of Lamin A Splicing; HeLa LMNA splicing GFP/RFP minigene ratio, 48 h; Potency, µM (top dose mostly 46.1 µM), inactives show top-dose ratio change, negative = inhibition, hits mostly inhibitors; actives 0.01% (n = 200,000); AID 1487, 2009; active means well fitted inhibition curve with a large enough effect in the signal ratio, with a control signal flat, not every such curve was filed as active; inconclusive means small, poorly fitted or top-dose-only effect, or effect the other way, or a change in a side signal; the % refers to the signal ratio; further: potency means the concentration at half of the fitted maximal effect; on the % scale 0 is the no-effect control and ±100 the full control effect
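S3 HeLa cells stably expressing lamin A-EGFP splicing minigene plus DsRed2, 600 cells/well, 48 h compound exposure at 37C. Laser-scanning cytometry; analysed as GFP (500-530 nm)/RFP (575-640 nm) total intensity ratio; 0.5% DMSO vehicle.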
ALDH1A1 block: qHTS Assay for Inhibitors of Aldehyde Dehydrogenase 1 (ALDH1A1); actives 7.3% (n = 220,000); Aldehyde dehydrogenase 1A1 (Homo sapiens), P00352; Potency, µM (highest dose often 75.3 µM), for the others: top-dose activity, negative = inhibition, most hits filed as inhibitors; Purified ALDH1A1, NADH fluorescence, propionaldehyde substrate; active means well fitted inhibition curve with a large enough effect, not every such curve was filed as active; inconclusive means small, poorly fitted or top-dose-only effect, or another doubt; inactive means no such curve, though single readings can be large or run the other way;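 further: potency means the concentration at half of the fitted maximal effect; plate controls were no enzyme wells and a reference inhibitor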
Target sequence (P00352 whole entry, looked up): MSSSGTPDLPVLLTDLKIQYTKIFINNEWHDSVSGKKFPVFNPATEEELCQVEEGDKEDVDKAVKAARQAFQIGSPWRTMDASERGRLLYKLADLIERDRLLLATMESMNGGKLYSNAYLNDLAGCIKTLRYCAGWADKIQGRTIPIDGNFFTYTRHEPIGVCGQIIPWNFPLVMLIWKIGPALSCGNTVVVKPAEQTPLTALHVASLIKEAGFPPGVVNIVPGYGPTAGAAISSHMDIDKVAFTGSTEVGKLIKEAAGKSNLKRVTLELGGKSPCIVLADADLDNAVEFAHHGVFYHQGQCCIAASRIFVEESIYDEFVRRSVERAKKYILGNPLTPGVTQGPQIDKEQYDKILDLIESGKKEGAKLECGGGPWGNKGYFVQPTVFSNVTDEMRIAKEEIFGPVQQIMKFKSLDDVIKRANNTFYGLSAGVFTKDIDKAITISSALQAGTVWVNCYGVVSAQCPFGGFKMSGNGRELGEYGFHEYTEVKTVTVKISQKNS
G9a block: qHTS Assay for Inhibitors of Histone Lysine Methyltransferase G9a. Histone-lysine N-methyltransferase EHMT2 (Homo sapiens), Q96KQ7. G9a H3K9 monomethylation, AlphaScreen, 2 h. Potency, µM (highest dose often 102 µM), for inactives: at the top dose activity, negative = inhibition, hits mostly inhibitors. actives 8.8% (n = 350,000); further: potency means the concentration at half of the fitted maximal effect; on the % scale 0 is the no-effect control and ±100 the full control effect; nearly all actives have a fitted effect of over 75% in size
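Enzyme 20 nM + cpd, 15 min RT; add b-H3K9 pep 500 nM / SAM 20 uM; 2 h RT; anti-H3K9me1 Ab 0.5 ug/mL + SA donor / anti-rabbit acceptor beads 20 ug/mL each, 10 min; AlphaScreen read.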
miR-21 act: qHTS Assay for Modulators of miRNAs and/orActivators of miR-21; HeLa miR-21 FLuc reporter, luciferase, 48 h; 340,000 tested, under 10 active; AID 2288, 2010; Potency, µM (titrated, usually from 38.3 µM), for inactives: at the highest dose activity change, positive = activation, hits mostly activators;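 further: % of control where 0% means no effect; miR-21 action dims this reporter so a rising signal means less miR-21 action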
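Using DMEM plus 10% FBS, HeLa miR-21-FLuc cells are incubated with test compounds (final up to about 40uM) for 48 hours; firefly luciferase signal is then imaged following reagent-mediated lysis.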
Sfp PPTase inh: qHTS Assay for Inhibitors of Bacillus subtilis Sfp phosphopantetheinyl transferase (PPTase); 4'-phosphopantetheinyl transferase ffp (Bacillus subtilis), Q9F4F7; Biochemical Sfp PPTase activity, qHTS; Potency, µM, for inactives: largest response in the series, negative = inhibition, usual class: inhibitors; actives 3.5% (n = 310,000); AID 1490, 2009;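 further: the enzyme is Sfp with the accession as filed and its product quenches rhodamine fluorescence; potency means the concentration at half of the fitted maximal effect; 0% = enzyme reaction without inhibitor and -100% = no enzyme wells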
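Step 1, compound plus 15 nM Sfp-PPTase, 15 min, room temperature. Step 2, add rhodamine-CoA (5 uM) and BHQ-2-YbbR (12.5 uM). Step 3, read 525/598 nm fluorescence at 0 and 30 min.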
KDM4E inh: qHTS Assay for Inhibitors of Human Jumonji Domain Containing 2E (JMJD2E) | Lysine-specific demethylase 4E (Homo sapiens), B2RXH2 | JMJD2E catalytic domain, FDH-coupled NADH fluorescence (FDH is formaldehyde dehydrogenase) | Potency, µM (top dose mostly 57.1 µM), for the others: at the highest dose activity change, negative = inhibition, usual class: inhibitors | actives 1.6% (n = 230,000) | AID 2147, 2009; active means well fitted inhibition curve with a large enough effect, not every such curve was filed as active; inconclusive means small, poorly fitted or top-dose-only effect, or another doubt; inactive means no such curve, though single readings can be large or run the other way;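 further: potency means the concentration at half of the fitted maximal effect; 0% = wells with enzyme and -100% = buffer wells without enzyme; nearly all actives have a fitted effect of over 50% in size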
An asterisk follows results filed as active; u = inconclusive; x = not tested or not shown; [ ] = remark or other dose. Sampled rows, rich in hits. Any-hit rate of the full collection: about 13%. Unless noted, the call rests on the fitted dose curve; in most records, active means well fitted curve in the direction sought with a large enough effect; inconclusive means small, poorly fitted or top-dose-only effect, or another doubt; inactive means no such curve, though single readings can be large; an effect the other way counts as inactive or inconclusive.

SMILES | Lamin A splicing | ALDH1A1 block | G9a block | miR-21 act | Sfp PPTase inh | KDM4E inh
OCCNCCOc1ccccc1F | -6% | 12% | -1%[59 µM] | -11% | 17% | 4%
CSc1nc2ccc(NC(=O)C3=NNC(=O)CC3)cc2s1 | -10%[46 µM] | 0% | 3% | -31% | 9% | 1%
CC1(C)CNC(=O)c2sc(NC(=O)c3ccccc3Cl)nc2C1 | x | 13µM* | 9% | -30% | 5% | -7%
Cc1ccc(C(=O)COC(=O)CN2C(=O)C3C4CCC(C4)C3C2=O)cc1[N+](=O)[O-] (stereo not given) | -12% | 20µM* | 45µM* | -7% | 6% | -10%
O=C(NC1CCN(C(=S)NCc2ccco2)CC1)C1CCCCC1 | -4% | -4% | u | 1% | 0% | 6%
O=C(O)CC(C(=O)O)N1C(=O)/C(=C/C=C/c2ccco2)SC1=S (stereo not given) | x | x | -186%[59 µM] | 0% | 22µM* | 11µM*
O=C(NCCNc1ccc(Cl)cc1[N+](=O)[O-])c1cccnc1 | u | -4% | u | -2% | 9% | 9%
CCN=c1scc(-c2ccco2)n1/N=C/c1ccc(O)cc1 | -5% | 20µM* | 35µM* | -62% | 35µM* | -17%
CCC(OC(=O)c1ccco1)C(=O)NCc1ccc2c(c1)OCO2 (stereo not given) | x | x | 21% | -6% | 10% | x
Cc1nc2sc(C(N)=O)c(N)c2c(C)c1CC(=O)c1ccccc1 | x | -13% | 14µM* | 6% | -15% | -10%
O=C(NC(=S)NNC(=O)c1ccccc1O)c1ccco1 | u | u | u | -5% | -8% | 7.1µM*
O=C(Nc1nc2ccccc2n1CCN1CCOCC1)c1cn(-c2ccccc2)nc1-c1ccccc1 | u | u | u | u | 19% | 25µM*
O=C(NCc1ccco1)c1ccc2c(c1)C(=O)N(Cc1ccccc1)C2=O | -1% | 13µM* | u | -3% | u | 1%
CCN1CCN(CCOc2cccc(Oc3ccccc3)c2)CC1 | 18%[46 µM] | u | 22µM* | -16% | -3% | u
CCOC(=O)c1ccc(NC(=O)c2cc3ccccc3o2)cc1 | -5% | -8% | 9% | -27% | 79µM* | -9%
O=C(c1ccc(O)cc1)c1ccc(Cl)cc1 | 2% | -3% | 8% | -33% | 21% | 4%
CC1(C)OC(c2ccccc2)=C/C(=C/C=Nc2ccccc2)O1 | -8% | 4.5µM* | u | -5% | 2% | 1%
CCn1c(=O)cc(SCC(=O)NCCc2ccc(OC)cc2OC)c2ccccc21 | x | x | 3%[59 µM] | -2% | x | x
Cn1nc(-c2ccc(NCCO)c([N+](=O)[O-])c2)c2ccccc2c1=O | u | u | -33% | -18% | 13% | -4%
CC(C)c1c(O)ccc2c1CCC1[C@@](C)(C=O)CCC[C@@]21C (stereo not given in full) | x | -1% | -3%[2.33 µM] | x | 3% | -2%
O=C(Nc1ccccc1-c1ccccc1)C1CCCCC1 | 4% | 9% | 28%[59 µM] | -3% | 28% | 10%
O=C(c1ccc(Br)cc1)N1CCC(C(=O)N2CCN(Cc3ccccc3)CC2)CC1 | x | x | u | 5% | 0% | x
O=C(c1cccc2ccccc12)N1CCN(Cc2ccccc2F)CC1 | x | x | u | 7% | -2% | x
COC1(OC)C(=N/O)/C(=N\O)CCC1O (stereo not given) | 21% | 1% | 11µM* | -1% | -7% | -6%
CC(=O)c1ccc(NC(=O)CN2CCOCC2)cc1 | x | x | -10%[59 µM] | -10% | 10% | x
C#CCOCCOCCOCCNc1nc(N2CCN(C(=O)[C@H]([C@@H](C)CC)n3cc(CCCN=C(N)N)nn3)CC2)nc(N2CCN(C(=O)[C@H](CCCCN)n3cc(CCC(=O)O)nn3)CC2)n1 | -3% | 21% | 50µM* | -4% | 3% | -7%
c1ccc(-c2nc3nonc3nc2-c2ccccc2)cc1 | u | -10% | 14µM* | 20% | -7% | 3%
CCCCN1C(=O)NC2NC(=O)NC21 (stereo not given) | -5% | 9% | 25µM* | -2% | 20% | -14%
